Measurements: the supplement of paper PMC10503962

What follows are compounds tested on Trichuris muris adult worms (assay: mean motility score (Paragon pixel variance) of adult worms (arbitrary units); higher = more motile worms, i.e. less anthelmintic effect; extreme values may be limits of the assay). Conditions: 100 µM; 24 h.
Procedure: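 Primary ex vivo screen of 409 approved drugs against adult Trichuris muris worms: one worm per well in RPMI-1640 with penicillin/streptomycin, 100 µM drug in 1% DMSO, 37 °C, 5% CO2 for 24 h. Motility was recorded with INVAPP (200-frame movies) and scored with the Paragon pixel-variance algorithm. Values are means of triplicate wells run on three occasions; levamisole was the positive control and DMSO the negative control.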

Row | Structure (SMILES) | mean motility score
1 | CC(C)C[C@H]1C(=O)N2CCC[C@H]2[C@]2(O)O[C@](NC(=O)C3C=C4c5cccc6[nH]c(Br)c(c56)C[C@H]4N(C)C3)(C(C)C)C(=O)N12.CS(=O)(=O)O (some centres undefined) [bromocriptine methanesulfonate] | 2300
2 | CN1C[C@H](C(=O)N[C@]2(C)O[C@@]3(O)[C@@H]4CCCN4C(=O)[C@H](Cc4ccccc4)N3C2=O)CC2c3cccc4[nH]cc(c34)C[C@H]21.CS(=O)(=O)O (some centres undefined) [dihydroergotamine methanesulfonate] | 1730
3 | C#C[C@]1(O)CC[C@H]2[C@@H]3CCC4=CC(=O)CC[C@]4(C)[C@H]3CC[C@@]21C [ethisterone] | 1590
4 | C#CCN(C)[C@H](C)Cc1ccccc1.Cl [selegiline hydrochloride] | 2950
5 | C[N+](C)(C)CCCCCCCCCC[N+](C)(C)C.[Br-].[Br-] [decamethonium bromide] | 2280
6 | CC[C@H]1[C@H]2CC3[C@@H]4N(C)c5ccccc5[C@]45C[C@H]([C@@H]2C5O)N3[C@@H]1O (some centres undefined) [ajmaline] | 1790
7 | C=CCN1CC[C@]23c4c5ccc(O)c4O[C@H]2C(=O)CC[C@@]3(O)[C@H]1C5.Cl [naloxone hydrochloride] | 3870
8 | COc1ccc(CCN2CCC(Nc3nc4ccccc4n3Cc3ccc(F)cc3)CC2)cc1 [astemizole] | 0
9 | O=C1CC[C@@]2(O)[C@H]3Cc4ccc(O)c5c4[C@@]2(CCN3CC2CC2)[C@H]1O5 [naltrexone] | 3530
10 | CCCN1C[C@H](CSC)C[C@@H]2c3cccc4[nH]cc(c34)C[C@H]21.CS(=O)(=O)O [pergolide mesylate] | 3150
11 | COc1ccc(C(CN(C)C)C2(O)CCCCC2)cc1.Cl (centres undefined) [venlafaxine hydrochloride] | 1570
12 | N[C@@H](Cc1cc(Br)c(O)c(Br)c1)C(=O)O [3,5 dibromotyrosine] | 3040
13 | COc1cc2c(c(OC)c1OC)-c1ccc(OC)c(=O)cc1[C@@H](NC(C)=O)CC2 [colchicine] | 1420
14 | CN(C)C(=O)Oc1ccc[n+](C)c1.[I-] [pyridostigmine iodide] | 2610
15 | Cl.O=C(CCCN1CCC(n2c(=O)[nH]c3ccccc32)CC1)c1ccc(F)cc1 [benperidol hydrochloride] | 3960
16 | CN(C)C(=O)Oc1cc(OC(=O)N(C)C)cc(C(O)CNC(C)(C)C)c1.Cl (centres undefined) [bambuterol hydrochloride] | 1410
17 | CC[C@@H](CO)NC(=O)[C@@H]1C=C2c3cccc4[nH]cc(c34)C[C@H]2N(C)C1.O=C(O)/C=C\C(=O)O [methylergonovine maleate] | 2650
18 | COc1cc([C@@H]2c3cc4c(cc3[C@H](O)[C@H]3COC(=O)[C@H]23)OCO4)cc(OC)c1OC [podofilox] | 3650
19 | [O-][n+]1ccccc1S [pyrithione] | 3120
20 | CNC(=O)Oc1ccc2c(c1)[C@]1(C)CCN(C)[C@@H]1N2C [physostigmine] | 3170
21 | CCOP(=O)(OCC)Oc1ccc([N+](=O)[O-])cc1 [paraoxon] | 0
22 | C[C@H](N)[C@H](O)c1ccc(O)c(O)c1 [levonordefrin] | 2110
23 | CN(C)C(=O)Oc1cccc([N+](C)(C)C)c1.COS(=O)(=O)[O-] [neostigmine methylsulfate] | 1600
24 | CC(C)N(CCC(C(N)=O)(c1ccccc1)c1ccccn1)C(C)C (centres undefined) [disopyramide] | 1630
